Measurements taken from PubChem BioAssay AID1979 (Broad Institute, 2009).
Hit rate of the full screen: of about 300,000 compounds, about 1,700 (0.57%) were called active. Inconclusive results (about 2%) are left out. The list comes from a sample in which actives are over-represented; it also holds similar structures and randomly drawn compounds. A number with no mark means an inactive call.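 How the source made its calls: active means growth inhibition above about 58% in most replicates (limit read from the data, passing the limit was not always enough); inconclusive means exactly half the replicates above a set limit; inactive means most replicates below a set limit.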

Assay: C. albicans growth inhibition with fluconazole, primary screen, CaCi-2 strain, Alamar Blue fluorescence (AID 1979);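 further: all wells also contain fluconazole at 8 µg/ml as a sub-toxic cotreatment; 0% = median of DMSO wells and 100% = median of geldanamycin control wells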
Conditions: C. albicans CaCi-2 (fluconazole-resistant clinical isolate) + fluconazole, 48 h, hits give high values, concentration not given here

| Compound | growth inhibition |
| --- | --- |
| COc1ccccc1/C=N\Nc1cc(C)nc(-n2nc(C)cc2C)n1 | 2.71% |
| CC(=O)Nc1ccc(NC(=O)CSc2nnnn2C2CCCCC2)cc1 | -2.4% |
| Cc1nnc(N/N=C/C2CC=CCC2)[nH]c1=O (stereo unspecified) | -10.8% |
| O=C(CC(NCCN1CCOCC1)C(=O)O)Nc1cccc(Cl)c1 (stereo unspecified) | 90.7% (active) |
| CCOc1ccc(CCNC(=O)COC(=O)CCS(=O)(=O)c2ccc(C)cc2)cc1OCC | -6.92% |
| Cc1ccc(NN=C2C(=O)OC(C)(C)OC2=O)c(C)c1 | -5.58% |
| CC(NS(=O)(=O)c1ccc(Br)cc1)C(=O)NCC1CCCO1 (stereo unspecified) | -9.65% |
| COc1ccc2cc(S(=O)(=O)Nc3ccccn3)ccc2c1 | -0.283% |
| COc1cc2cc(C(=O)N/N=C/c3cccc(OC)c3OC)[nH]c2cc1OC | 0.698% |
| O=C(c1ccc(Cl)s1)N(Cc1nnc(-c2ccccc2Cl)o1)C1CC1 | -12.7% |
| CCCn1c(C)cc(/C=C(\C#N)C(=O)OCC(=O)N(C)c2c(N)n(Cc3ccccc3)c(=O)[nH]c2=O)c1C | -1.38% |
| OCCCNc1nc(-c2ccccc2)c2cc(Cl)ccc2n1 | 14.2% |
| CC(=O)Nc1cccc(C(=O)OCC(=O)c2ccc3c(c2)OCO3)c1 | 4.88% |
| Cc1cccnc1NC(=O)Cn1c(=O)oc2ccccc21 | -0.441% |
| CCOC(=O)c1c(NC(=O)CN2C(=O)NC3(CCC(C)CC3)C2=O)sc(C)c1CC (stereo unspecified) | -6.28% |
| CCOC(=O)c1c(-c2ccccc2)oc2cc(Br)c(O)c(C=O)c12 | 99.6% (active) |
| Cc1ccc(N/N=C2\COC(C)(C)CC2=O)cc1 | 101% (active) |
| CCOc1ccc(CCNC(=O)COC(=O)c2c(OC)cccc2OC)cc1OCC | 8.5% |
| COC(=O)Cc1[nH]n(-c2nc3ccccc3s2)c(=O)c1C(C)=Nc1ccc(OC)cc1 | 5.2% |
| CC(=O)N(CC(O)CO)c1c(I)c(C(=O)NCC(O)CO)c(I)c(C(=O)NCC(O)CO)c1I (stereo unspecified) | -2.27% |
| CC1COc2ccccc2N1C(=O)c1ccc(F)cc1 (stereo unspecified) | -3.04% |
| Cc1ccc(S(=O)(=O)N2CCN(C(=O)Cc3sc(C)nc3-c3ccc(F)cc3)CC2)c(C)c1 | -1.25% |
| O=c1[nH]c(/C=C/c2cccc(Br)c2)nc2ccccc12 | 3.62% |

| Compound | growth inhibition |
| --- | --- |
| COc1ccc(N(C(=O)c2ccc(C)cc2)S(=O)(=O)c2cccs2)cc1 | 4.35% |
| Cc1ccc(/C=N/NC(=O)C2=NNC(c3ccccc3)(c3ccccc3)C2)c(O)c1 | 102% (active) |
| O=C(CCCCO)c1ccc(O)c(Cl)c1 | -0.4% |
| Cc1cc(C(=O)NNC(=S)NC(C)c2ccccc2)cs1 (stereo unspecified) | 12.8% |
| O=C(/C=C/c1ccco1)Nc1cccc(-c2nc3ccccc3[nH]2)c1 | 91.5% (active) |
| S=c1[nH]nc(-c2cccs2)n1/N=C/c1cn(-c2ccccc2)nc1-c1ccc(Cl)cc1 | -0.57% |
| CCOc1ccc(-c2cc(C(=O)N/N=C/c3ccc(O)cc3)c3ccccc3n2)cc1 | 10.7% |
| OC(CNCCc1ccc(Cl)cc1Cl)COc1ccccc1 (stereo unspecified) | 7.1% |
| O=C(O)C(c1ccccc1)N1C(=O)/C(=C\c2ccc(-c3cccc(Cl)c3)o2)SC1=S (stereo unspecified) | 37.9% |
| CC(C)Oc1ccc(S(=O)(=O)N2CCOCC2)cc1NC(=O)C1CSC2(C)CCC(=O)N12 (stereo unspecified) | -0.702% |
| Cc1c(CCC(=O)O)c(=O)oc2c(C)c(OCc3ccccc3Cl)ccc12 | 16.4% |
| O=C(Nc1cccc2c1CCCC2)c1ccc(F)cc1 | -3.5% |
| CCOC(=O)c1[nH]ncc1CN1CCCC(C(=O)c2ccc(OC)cc2C)C1 (stereo unspecified) | -8.68% |
| O=C(N/N=C/c1ccc2c(c1)OCO2)c1ccc(Cn2cc([N+](=O)[O-])cn2)o1 | -1.68% |
| O=S(=O)(/N=C(/Nc1ccccc1)c1ccccc1)c1cccs1 | -39.8% |
| Cc1ccc(OCCC(=O)OCC(=O)N2c3ccccc3NC(=O)C2(C)C)cc1 | -5.48% |
| COc1cccc(C(=O)NNC(=O)c2ccccc2Br)c1 | 110% (active) |
| CC(CN1CCC(n2nccc2NC(=O)C2CCCC2)CC1)c1ccccc1 (stereo unspecified) | -5.12% |
| CN(C)CCNC(=O)c1[nH]nc2c1CCc1ccccc1-2 | -8.27% |
| Cc1ccc(C(=O)Nc2c(C#N)c(C)c(C)n2Cc2ccccc2)cc1 | -7.7% |
| COc1cc(/C=C(\C#N)c2nc3c(s2)CC(C)CC3)ccc1O (stereo unspecified) | 43.5% |
| COc1ccc(C(=O)C2CCCN(Cc3ccc4nonc4c3)C2)c(C)c1 (stereo unspecified) | 3.47% |
| CCN(CC(=O)Nc1cc(Cl)ccc1C)C(=O)Cn1c(=O)cnc2ccccc21 | -1.02% |

| Compound | growth inhibition |
| --- | --- |
| CCCN1CCn2c3c(c4cc(Br)ccc42)CCCC31 (stereo unspecified) | -13.4% |
| Cc1cccc(NC(=O)CN2C(=O)c3ccccc3C2=O)c1C | -5.98% |
| Cc1ccc(C)c(NC(=O)COC(=O)Cn2c(C)csc2=O)c1 | -4.71% |
| CCOc1ccc(-n2c(O)c(/C=N/Nc3nc(C)cc(C)n3)c3ccccc3c2=O)cc1 | 113% (active) |
| S=c1[nH]nc(-c2cccs2)n1/N=C/c1cccs1 | 78.7% (active) |
| CCc1nnc(NC(=O)CCC(=O)O)s1 | -5.2% |
| CCOC(=O)c1c(C)[nH]c(C(=O)OCC(=O)N2CCCC2=O)c1C | -3.16% |
| Oc1c(Cl)cc(Cl)c(Cl)c1Cc1c(O)c(Cl)cc(Cl)c1Cl | 110% (active) |
| Nc1cc(N)nc(SCc2ccc(Cl)cc2)n1 | 12.7% |
| O=[N+]([O-])c1ccc(O)c(/C=N/Nc2ccccc2[N+](=O)[O-])c1 | -1.45% |
| O=C(Nc1cccc(-c2nc3ccccc3[nH]2)c1)c1ccc(C(=O)Nc2cccc(-c3nc4ccccc4[nH]3)c2)cc1 | -12.9% |
| Cc1cc(C(=O)NNC(=S)Nc2ccccc2C)cs1 | 1.21% |
| Cc1ccc(N2CC(C(=O)Nc3cc(Cl)ccc3-n3cncn3)CC2=O)cc1 (stereo unspecified) | -4.63% |
| Nc1c(C(=O)Nc2ccc3c(c2)OCCO3)nnn1Cc1ccccc1 | 9.7% |
| Cc1cccc(C2c3[nH]c4ccccc4c3CCN2C(=O)c2cc(-c3cccn3C)n[nH]2)n1 (stereo unspecified) | 79.7% (active) |
| CC(=O)c1cnc(SCCN2C(=O)c3ccccc3C2=O)nc1C | -3.43% |
| COc1ccc(-n2nnnc2-c2nc3ccccc3s2)cc1 | -12.1% |
| COc1ccc(C2=NN(C(C)=O)C(c3ccccc3)C2)cc1 (stereo unspecified) | -6.81% |
| N[C@@H](Cc1ccccc1)C(=O)N1CCC(C(=O)NCC(=O)Nc2ccc(F)cc2)CC1 | -10.4% |
| Cc1ccc(CCN2CC(C(=O)NCCc3ccccc3)CC2=O)cc1 (stereo unspecified) | -6.78% |
| CC(=O)Nc1ccc(C(=O)Nc2cccc(S(=O)(=O)NC3=NCCC3)c2)cc1 | 3.58% |
| CN(/C(=N/S(=O)(=O)c1cccs1)c1ccccc1)c1ccc(O)cc1 | 117% (active) |
| O=C1CCCCC1Sc1ccc(Cl)cc1[N+](=O)[O-] (stereo unspecified) | -3.28% |

| Compound | growth inhibition |
| --- | --- |
| Cc1ccc(NC(=O)CN(C)C(=O)Cn2nnc(-c3ccccc3)n2)cc1 | -6.13% |
| CCOC(=O)N1CCN(C(c2cccnc2)c2ccc3cccnc3c2O)CC1 (stereo unspecified) | -9.67% |
| COc1ccc(OC)c(NC(=O)c2ccc3c(c2)C(=O)N(c2ccc(OC(C)=O)cc2)C3=O)c1 | 0.417% |
| O=C(O)CN1CCN(C(c2ccccc2)c2ccccc2)CC1 | -6.25% |
| COc1cc(OC)cc(-c2nnc(SCC(=O)Nc3ccc(C(=O)O)cc3)s2)c1 | -1.63% |
| O=C1c2ccccc2NC(c2ccc(-c3cccc(Cl)c3)o2)N1O (stereo unspecified) | 96.8% (active) |
| C=CCn1c(COc2ccc(F)cc2)nnc1SCC(=O)Nc1cccc(S(N)(=O)=O)c1 | 94.6% (active) |
| CCCCC(=O)NNC(=S)NC(=O)C(c1ccccc1)c1ccccc1 | 107% (active) |
| COc1cccc(/C=N/Nc2cc(C)nc(-c3ccccc3O)n2)c1O | 112% (active) |
| COc1cc(/C=C(\C#N)c2nc3ccccc3[nH]2)ccc1O | 76.5% (active) |
| CCn1c(=O)c([N+](=O)[O-])c(NCc2ccc3c(c2)OCO3)c2ccccc21 | 18.7% |
| Cc1ccnc(NC(=O)CNC(=O)c2ccccc2)c1 | -1.64% |
| O=C(NNC(=O)c1ccc(Cl)cc1Cl)c1cccs1 | -3.73% |
| CCc1ccc2nc3sc(C(=O)Nc4nnc(CC)s4)c(N)c3cc2c1 | 44% |
| C=CCn1c(CC(=O)Nc2cccc(OC)c2)nnc1SCC(=O)NC1CCCCC1 | 4.51% |
| CSc1nsc(SCC(=O)Nc2cc(C(=O)O)ccc2C)n1 | 17.7% |
| NC(N)=N/N=C/c1ccc(OCc2ccc(Cl)cc2Cl)cc1 | 123% (active) |
| Cc1nnsc1C(=O)N/N=C/c1ccccc1Cl | -6.46% |
| Nc1ccc(SCCN2C(=O)c3ccccc3C2=O)cc1 | 103% (active) |
| OC(COCCC12CC3CC(CC(C3)C1)C2)CN1CCCCC1 (stereo unspecified) | 8.32% |
| COc1ccc(CCNc2cc(N3CCN(C(=O)c4ccccc4OC)CC3)ccc2[N+](=O)[O-])cc1OC | -7.13% |
| CSCCC(NS(=O)(=O)c1ccc(C)cc1)C(=O)NCCc1c[nH]c2ccccc12 (stereo unspecified) | -6.21% |
